IL-1B inflam inh – qHTS for Inhibitors of Inflammasome Signaling: IL-1-beta AlphaLISA Primary Screen; THP-1 LPS/ATP IL-1B secretion, AlphaLISA, 16 h; stronger effect = lower value; activity change, % at 57.5 µM; hit rate 4.7% among 360,000; AID 743279, 2014; in the data active = activity change below about -50%; inconclusive = mostly about -30% to -49%
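THP-1 cells pretreated 1 hr with compounds (up to 57.5 uM final), then stimulated with LPS (250 ng/mL final) plus ATP (1.25 mM final); secreted IL-1B measured by AlphaLISA after 16 hr, decreased signal indicating inhibition.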
TDP1 cell noCPT – qHTS for Inhibitors of human tyrosyl-DNA phosphodiesterase 1 (TDP1): qHTS in cells in absence of CPT | DT40 Tdp1-/- hTDP1 cells, no CPT, ATP luminescence, 48 h | Potency, µM (series often up to 46.2 µM), usual class: inhibitors | hit rate 15% among 420,000 | AID 686978, 2013; also: nearly all actives have a fitted effect of over 55% in size
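Chicken DT40 Tdp1-/- cells stably complemented with human TDP1 were seeded at 400 cells/well with DMSO in place of 20 nM camptothecin. After compound pinning, cells grew at least 48 hr at 37 °C; viability read by CellTiter-Glo luminescence.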
HT1080 IDH1KD tx – qHTS for induction of synthetic lethality in tumor cells producing 2HG: qHTS for the HT-1080-IDH1KD cell line; Potency, µM (doses to about 46.1 µM), usual class: cytotoxic; hit rate 2% among 360,000; HT-1080 IDH1 knockdown viability, ATP luminescence, 48 h
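Using the IDH1-knockdown HT-1080 line run in the same batch and compound series as the NT line, viability after 48 h at 37 °C was determined by CellTiter-Glo luminescence and expressed as % activity.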
HT1080NT lethal – qHTS for induction of synthetic lethality in tumor cells producing 2HG: qHTS for the HT-1080-NT fibrosarcoma cell line. AID 686970, 2013. hit rate 1.6% among 360,000. Potency, µM (series often up to 46.1 µM), most hits filed as cytotoxic. HT-1080-NT fibrosarcoma viability, CellTiter-Glo ATP luminescence, 48 h;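 also: NT is the 2HG producing partner of a matched IDH1 knockdown line; nearly all actives have a fitted effect of over 55% in size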
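Fibrosarcoma NT cells, 750 per well in 5% FBS RPMI, were exposed to compound for 48 hours. Viability: CellTiter-Glo luminescence.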
TDP1 cell CPT – qHTS for Inhibitors of human tyrosyl-DNA phosphodiesterase 1 (TDP1): qHTS in cells in presence of CPT | Potency, µM (titrated, usually from 46.2 µM), hits mostly inhibitors | chicken DT40 Tdp1-/-;hTDP1 cells + 20 nM CPT, ATP luminescence, 48 h | hit rate 12% among 420,000; also: nearly all actives have a fitted effect of over 55% in size
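Cell growth measured by CellTiter-Glo luminescence after a minimum 48 h, 37 C compound exposure with 20 nM CPT in Tdp1-knockout DT40 cells stably expressing hTDP1, seeded 400/well; qHTS titration format.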
A number is an active result; – = inactive; ? = inconclusive; · = no result shown; [ ] = another dose, or the depositor's remark. Most compounds without a hit are left out; they make up all but 19% or so of the library. Unless noted, calls follow the shape of the dose curve; as a rule, active = well fitted curve in the direction sought with a large enough effect; inconclusive = small, poorly fitted or top-dose-only effect, or another doubt; inactive = no such curve, though single readings can be large; an effect the other way counts as inactive or inconclusive.

SMILES	IL-1B inflam inh	TDP1 cell noCPT	HT1080 IDH1KD tx	HT1080NT lethal	TDP1 cell CPT
C/C(=C\C(=O)c1ccccc1)Nc1ccc(O)cc1	–	?	?	–	–
O=[N+]([O-])c1cccc(Cl)c1NCCNS(=O)(=O)c1ccccc1	?	–	–	–	–
O=C(CNC1CC1)Nc1cc(C(F)(F)F)ccc1Cl	–	–	–	–	–
O=C(NCCNCC(O)COc1ccc(O)cc1)N1CCOCC1 (configuration not stated)	–	–	–	?	–
C=CCc1ccccc1OCC(=O)N/N=C/c1ccc(OC(C)=O)cc1OC(C)=O	–	6.5µM	?	–	5.8µM
COc1ccc(CNC(=O)c2cc3c(=O)n4cccc(C)c4nc3n(CC3CCCO3)c2=N)cc1 (configuration not stated)	–	?	–	–	?
Cc1ccc(C2(C)CC(C)(C)N(C(=O)CSc3nnc(C)s3)c3ccccc32)cc1 (configuration not stated)	-85	16µM	?	?	21µM
C=CCOc1ccccc1C(=O)/C=C1/C(=O)Nc2ccccc21	?	2.9µM	?	?	5.8µM
CCCN(CCC)CCCNC(=O)C1CCCN(Cc2nc(-c3ccc(Cl)cc3)oc2C)C1 (configuration not stated)	·	9.2µM	·	·	12µM
O=C(CSc1ccc2ccccc2n1)N1CCC(c2noc3ccc(F)cc23)CC1	?	11.6µM	–	–	16.4µM
Cc1nc(NC(C)c2ccccc2)c2c3c(sc2n1)CCC3 (configuration not stated)	–	16.4µM	–	–	16.4µM
COc1ccc(/C=N/NC(=O)c2ccc(NC(=O)c3ccccc3Br)cc2)cc1	-56	?	–	–	?
CCC1CN(CC(=O)NC(C)CO)Cc2cc(OC)ccc2O1 (configuration not stated)	·	–	·	·	–[9.04 µM]
Cn1cc(CNC(=O)c2ccc3nc(Cc4ccccc4F)oc3c2)cn1	–	?	–	–	–
Cc1ccc(C(=O)Nc2cccc3[nH]c(C(F)(F)F)nc23)cc1	–	?	–	?	?
Cc1ccc2[nH]c3c(c2c1)CN(C(=O)CN1CC(C)OC(C)C1)CC3 (configuration not stated)	–	?	–	–	–
Cc1ccc(NC(=O)C(C)SCc2ccccc2)cc1 (configuration not stated)	–	–	–	–	–
CC1CC(C)CN(C(=O)C(C)N(C)CC(=O)Nc2ccc(F)cc2)C1 (configuration not stated)	–	?	–	–	–
O=C(NCCN1CCC(n2c(=O)[nH]c3ccccc32)CC1)c1cccc(Cl)c1	?	?	–	–	16.4µM
CC(=O)N1c2ccc(S(=O)(=O)NCC3CCC(C(=O)N(C)Cc4ccccc4)CC3)cc2CC1C (configuration not stated)	–	?	–	–	?
Cc1ccc(/C=C(\C#N)C(=O)Nc2cccc(Cl)c2)o1	·	–	·	·	1.3µM
COc1cc(C(=S)N2CCCC2)cc(Cl)c1OCC(=O)Nc1ccc(C)cc1C	–	?	–	–	13µM
Cc1cc(C)c(C#N)c(SCCS(=O)(=O)c2ccc(C(C)(C)C)cc2)n1	–	21µM	–	–	13µM
O=C(c1ccccc1F)N1CCCC(N2CCN(Cc3ccc4c(c3)OCO4)CC2)C1 (configuration not stated)	–	?	–	–	?
CCN1CCN(c2ccc(S(=O)(=O)N3CCCCC3)cc2NC(=O)c2ccc(C)c(C)c2)CC1	–	23µM	–	–	?
SMILES	IL-1B inflam inh	TDP1 cell noCPT	HT1080 IDH1KD tx	HT1080NT lethal	TDP1 cell CPT
Cc1cc(C(=O)COC(=O)c2cc(O)c3ccccc3c2O)c(C)n1CC1CCCO1 (configuration not stated)	–	?	–	–	16µM
COC(=O)[C@@]12CCCCN1[C@H](c1ccc(-c3cc(C(C)=O)cs3)cc1)[C@H]1C(=O)N(C)C(=O)[C@H]12	–	3.7µM	–	–	5.2µM
CCOC(=O)C(C)Sc1nc(=O)n2cccc(C)c2n1 (configuration not stated)	–	–	–	–	–
CCN(CC(=O)Nc1ccc(OC)cc1)CC(=O)N1CC(=O)Nc2ccccc21	–	–	–	–	–
CCc1ccccc1N(CC(=O)N1CCCC1)S(C)(=O)=O	–	–	–	–	–
CCN(CC)CCn1c(=N)n(CCO)c2ccccc21	–	–	–	–	–
O=C(N/N=C/c1ccc(Cl)c([N+](=O)[O-])c1)c1cc(-c2ccc3c4c(cccc24)CC3)n[nH]1	?	?	8.2µM	5.2µM	–
O=C(OCc1ccccc1)/C(=C/c1cccc([N+](=O)[O-])c1)NC(=O)c1ccco1	-50	–	–	–	?
Nc1ncnc2c1[nH]c(=O)n2C1CC(O)C(CO)O1 (configuration not stated)	·	–	·	·	–
C=CCNc1nc2cc(-c3cccc(NC(C)=O)c3)sc2c(=O)n1C	–	?	?	?	?
CC(CCc1ccccc1)NC(=O)COC(=O)c1ccc(S(C)(=O)=O)c([N+](=O)[O-])c1 (configuration not stated)	-108	2.3µM	7.3µM	16µM	2.3µM
Cc1ccc(Nc2nc(N)nc(CC#N)n2)cc1	–	–	7.1µM	13µM	–
COC(=O)Cc1nc(Nc2ccccc2)sc1C	·	–	–	–	–
C#CCN1[C@@H]2CCN(C2)c2cc(Br)ccc2S1(=O)=O	–	?	–	–	–
CCN1CCSc2ccc(C(=O)NCc3cccc(F)c3)cc21	–	18µM	–	–	?
O=C(Nc1ccccc1N1CCN(C(=O)c2ccc(Cl)cc2)CC1)c1cc(Br)ccc1Cl	–	14.6µM	–	–	?
NC(=O)C1=C(c2ccccc2)c2ccccc2C1=O	-102	5.2µM	?	–	2.9µM
C[C@@H]1COC(=O)[C@H](NC(=O)OCC2c3ccccc3-c3ccccc32)C/C=C\C[C@@H](CC(=O)N(CCO)Cc2ccccc2)C(=O)N1	–	14.6µM	–	–	9.2µM
CCc1nn2c(=O)cc(COC(=O)c3ccc(NC(=O)CCc4ccccc4)cc3)nc2s1	·	9.2µM	·	·	23µM
COc1cc(C2c3cc4c(cc3OC(N3CCCCC3)C2C)OCO4)cc(OC)c1O (configuration not stated)	–	?	–	–	?

From PubChem BioAssay
